Results taken from PubChem BioAssay (NCI).
About 83,000 compounds went through this panel and 20% of them were active in at least one assay; those are over-represented in the sample as a whole.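 Method: cells in 96-well plates; compound added at one concentration; 48 h incubation; percent growth measured; values under 10 scored active.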 Unmarked numbers belong to inactive results. The source made the active and inactive calls.

test system: MDA-MB-468 breast; assay: NCI-60 one-dose screen, 48 h (100 = growth as untreated, 0 = no growth, -100 = all killed); conditions: 10 µM unless noted

Row | Compound | growth
1 | N#CC1=C(c2ccccc2)Nc2c(c(-c3ccc(Cl)cc3)nn2-c2ccccc2)C12C(=O)Nc1ccc(Cl)cc12 (stereo not given) | 70%
2 | COc1ccc(CNCCN2C(=O)c3ccc4c5c(ccc(c35)C2=O)C(=O)N(CCNCc2ccc(OC)c(OC)c2OC)C4=O)c(OC)c1OC | -87.2% (active)
3 | CC(=O)OCC1SC(OC(C)=O)C(NC(=O)/C=C/CCl)C(OC(C)=O)C1OC(C)=O (stereo not given) | 98.5%
4 | COc1ccc(C/C(C)=C(/c2ccc(OCCN(C)C)cc2)c2ccc(OC(=O)NCc3ccccc3)cc2)cc1 | 67.6%
5 | Cc1c(C)c(C)c([N+](=O)[O-])c([N+](=O)[O-])c1C | 82.1%
6 | O=C1SCN(Cc2ccccc2)CN1Cc1ccccc1 | 24.8%
7 | COc1ccc(C2C=C(c3ccc(Cl)cc3)N=C3SC=CN32)cc1 (stereo not given) | 120%
8 | Cc1sc2nc(NCc3ccccc3Cl)[nH]c(=O)c2c1C | 101%
9 | COc1ccc(NC(=O)c2sc3nc(-c4cnccn4)cc(-c4cccs4)c3c2N)cc1 | 89%
10 | CN1C(=O)N(C)C2C1NN=c1s/c(=C\c3ccc(C(F)(F)F)cc3)c(=O)n12 (stereo not given) | -2.71% (active)
11 | CCN(CC)CCCC(C)N=C(C1=C(C(=NC(C)CCCN(CC)CC)c2cccc(OC)c2)C(=O)NC1=O)c1cccc(OC)c1 (stereo not given) | -50.4% (active)
12 | COc1ccc2c(c1)NC1=C(C(=O)OC1)C2c1cc(OC)c2c(c1)OCO2 (stereo not given) | -5.15% (active)
13 | Fc1ccc(-c2nnc(/C=C/c3cn(-c4ccccc4)nc3-c3ccccc3)o2)cc1 | 103%
14 | C#CCn1cnc2c(Nc3cccc(NC(=O)C=C)c3)ncnc21 | 78%
15 | COc1ccc(-c2cc3c(OC)c(OC)c(OC)cc3oc2=O)cc1 | 23.6%
16 | COC1OC(C(O)C(O)CO)C(O)C(O)C1O (stereo not given) | 101%
17 | C1=CC2=CC=C3C=CC=C4C(c5nc6c7ccccc7c7ccccc7c6[nH]5)=CC(=C1)C2C34 (stereo not given) | 21.9%
18 | O=C(NCCNc1cc(-c2cn(-c3ccccc3)nc2-c2cccc(O)c2)ccn1)Nc1ccc(Cl)c(C(F)(F)F)c1 | 17.5%
19 | Cc1ccccc1C1CC(=O)c2ccccc2C1C (stereo not given) | 83%
20 | Cc1ccc2oc(=O)cc(-c3cc(-c4cc5ccccc5oc4=O)nc(N)c3C#N)c2c1 | 68.7%

Row | Compound | growth
21 | O=C(CN1C(=O)NC2NC(=O)NC21)N/N=C/c1ccccc1[N+](=O)[O-] (stereo not given) | 98.5%
22 | CCOC(=O)Oc1c(OC)cc(C(=O)c2ccc(OC)c(OC(=O)CCl)c2OC)cc1OC | 0.206% (active)
23 | CCN(CCNc1cc(OC)cc2cccnc12)CCc1ccccc1 | -25.4% (active)
24 | N#Cc1cc(-c2ccnc(Nc3ccc(NC(=O)CCl)cc3)n2)ccc1N1CCCC1 | -45.9% (active)
25 | CC1=NN(c2ccc(S(=O)(=O)O)cc2Cl)C(=O)C1 | 107%
26 | O=C(CCc1nnc(-c2c(Cl)cccc2Cl)o1)c1nc2ccccc2[nH]1 | -2.19% (active)
27 | Cc1ccc2c(c1)nc(C)n2-c1ncnc2c1CC(C)c1cc(O)ccc1N2C (stereo not given) | 10%
28 | C=CC(C)(O)CC/C=C(\CO)C(=O)OC1C(C)OC(O[C@](C)(C=C)CC/C=C(\CO)C(=O)O[C@H]2C[C@@]3(C(=O)OC4OC(CO)C(O)C(O)C4OC4OC(C)C(OC5OC(CO)C(O)C5O)C(OC5OC(CO)C(O)C(O)C5O)C4O)C(CC2(C)C)C2=CCC4[C@@]5(C)CC[C@H](OC6OC(COC7OC(C)C(O)C(O)C7OC7OCC(O)C(O)C7O)C(O)C(O)C6NC(C)=O)C(C)(C)C5CC[C@@]4(C)[C@]2(C)C[C@H]3O)C(O)C1O (stereo not given in full) | 19.9%
29 | S=C(Nc1ccc(C2=NCCN2)cc1)Nc1ccc(C2=NCCN2)cc1 | 67.6%
30 | O=NN(CC(=O)NNc1ccccc1)CC(=O)NNc1ccccc1 | 77.7%
31 | COc1cccc(OC(=O)c2ccccc2)c1OC(=O)c1ccccc1 | 39.4%
32 | COc1ccc(N=C(c2ccccc2)C2C(=O)c3ccccc3C2=O)cc1 | 72.5%
33 | CCCCCCCCCCCCCCCCN=C(CC(=O)O)C(=O)O | 95.2%
34 | ClC1=C2NC=NC2n2c(nnc2-c2ccc(Cl)cc2)N1 (stereo not given) | 91.6%
35 | COc1ccc(OCC(=O)OC(C)C)cc1 | 84.3%
36 | COc1cc2c3c(cccc3c1)C(=O)N(CCN1CCCC1)C2=O | -3.53% (active)
37 | COc1cc(-c2nc3ccccc3[nH]2)ccc1OCC(=O)N=Nc1c(O)[nH]c2ccccc12 | -55.4% (active)
38 | COc1ccc(Cc2cnc(N)nc2N)cc1OC | 104%
39 | C=CC[N+](C)(C)C | 97.4%
40 | FC(F)(F)c1cccc(-n2nnc3cnc(Nc4ccc(N5CCCCC5)cc4)nc32)c1 | 68.7%
